# Results published in PubChem BioAssay (NCI).
# About 83,000 compounds went through this panel and 20% of them were active in at least one assay; those are over-represented in the sample as a whole.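 Interpretation: 100, growth as untreated; towards 0, rising growth inhibition; 0, no net growth; 0 to -100, cell death. Compounds scoring below 10 were considered active.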 A number with no mark means an inactive call. Active and inactive are the calls of the source.
# Columns and labels:
# Assay in all cases: NCI-60 one-dose screen, 48 h (100 = growth as untreated, 0 = no growth, -100 = all killed)
# Details in all cases: 10 µM unless noted
# SR leukemia = tested on: SR leukemia
# RPMI-8226 leukemia = tested on: RPMI-8226 leukemia
# OVCAR-8 ovarian = tested on: OVCAR-8 ovarian
# OVCAR-5 ovarian = tested on: OVCAR-5 ovarian
# OVCAR-4 ovarian = tested on: OVCAR-4 ovarian
# SK-OV-3 ovarian = tested on: SK-OV-3 ovarian
# IGROV1 ovarian = tested on: IGROV1 ovarian
# OVCAR-3 ovarian = tested on: OVCAR-3 ovarian
# HS 578T breast = tested on: HS 578T breast
# NCI/ADR-RES ovarian = tested on: NCI/ADR-RES ovarian
# T-47D breast = tested on: T-47D breast
# BT-549 breast = tested on: BT-549 breast
# MDA-MB-435 melanoma = tested on: MDA-MB-435 melanoma
# SW-620 colon = tested on: SW-620 colon
# MCF7 breast = tested on: MCF7 breast
# HCT-116 colon = tested on: HCT-116 colon
# HCC-2998 colon = tested on: HCC-2998 colon
# KM12 colon = tested on: KM12 colon
SMILES,growth (SR leukemia),growth (RPMI-8226 leukemia),growth (OVCAR-8 ovarian),growth (OVCAR-5 ovarian),growth (OVCAR-4 ovarian),growth (SK-OV-3 ovarian),growth (IGROV1 ovarian),growth (OVCAR-3 ovarian),growth (HS 578T breast),growth (NCI/ADR-RES ovarian),growth (T-47D breast),growth (BT-549 breast),growth (MDA-MB-435 melanoma),growth (SW-620 colon),growth (MCF7 breast),growth (HCT-116 colon),growth (HCC-2998 colon),growth (KM12 colon)
O=C(NNc1nc2cc(F)ccc2n2c(CN3CCC(O)C3)ccc12)c1cnccn1 (configuration not stated),6.32% (active),27.4%,13.8%,41.4%,18.9%,8.37% (active),18.2%,34.9%,75.9%,2.49% (active),13%,29.5%,27.8%,24.6%,8.92% (active),17.9%,38.5%,24.9%
Fc1ccc(-c2cc3nc(C(Cl)Cl)nc(-c4ccco4)n3n2)cc1,64.8%,-31.5% (active),10.4%,-13.7% (active),17.7%,18.8%,74.3%,-46.9% (active),-6.45% (active),-18.9% (active),7.31% (active),82.4%,-1.86% (active),3.29% (active),-8.71% (active),-36.8% (active),-69.1% (active),-24.5% (active)
Cn1cc(-c2nnc(N)nc2-c2c[nH]c3ccc(F)cc23)c2cc(F)ccc21,41.1%,65.6%,90.3%,109%,98.4%,88.4%,35.7%,78.6%,84.1%,86.7%,26.1%,71.2%,94.8%,59.8%,30.4%,62.1%,93.1%,74.5%
CS(=O)(=O)Nc1cc(-c2ccc3ncc(C#N)c(N[C@H](CO)c4ccccc4)c3c2)cnc1Cl,20.7%,64.2%,56.2%,74.1%,54%,81.1%,3.75% (active),24%,13.7%,97.8%,28.3%,33.9%,47.2%,26.6%,17.7%,25.7%,42.1%,70.2%
CCN(CC)c1ccc(NC2=C(Cl)C(=O)c3nc(C)ccc3C2=O)cc1,7.24% (active),2.6% (active),-12.2% (active),108%,-97% (active),112%,-52.2% (active),-29.6% (active),65.4%,51.2%,-36% (active),132%,-76% (active),-29.3% (active),-38.5% (active),-63.8% (active),9.75% (active),101%
O=C(NNc1nc2cc(F)ccc2n2c(CO)ccc12)c1cnccn1,5.16% (active),21%,10.9%,36.4%,20.5%,9.3% (active),14.9%,33.4%,68.3%,3.02% (active),11.7%,22.6%,27.3%,21.3%,8.73% (active),17.7%,44.5%,22.2%
COc1ccc(NC(=O)Nc2ccc3c(ccn3C(=O)c3cccc(F)c3)c2)cc1,42.7%,78.9%,89.1%,62.3%,48.1%,106%,69.1%,13.5%,31.6%,65.5%,75.9%,76.2%,74.9%,60.2%,60.4%,45.8%,86.8%,53%
Nc1nc(N)c2c(n1)NC(c1ccc(Cl)cc1)CC(c1ccc(Nc3nc(NCCO)nc(N4CCOCC4)n3)cc1)=N2 (configuration not stated),8.95% (active),38.9%,72%,96.7%,93.8%,103%,78.8%,73.2%,65.9%,97.3%,74.8%,71%,81.7%,79.4%,41.9%,57.3%,108%,65.3%
CC(=O)O[C@@H]1C(=O)N(c2cnccn2)[C@H]1c1ccccc1[N+](=O)[O-],11.5%,13.3%,-20.5% (active),26.8%,66.6%,32.6%,13.6%,2.08% (active),13.8%,26.7%,85.2%,-13.3% (active),-38.7% (active),20.1%,15.5%,-14.2% (active),31.5%,-2.26% (active)
